NS1 function inh: qHTS Assay for Inhibitors of Influenza NS1 Protein Function; Potency, µM (doses to about 46.1 µM); 0.4% of 270,000 active; note: actives are rising curves; nearly all actives have a fitted effect of over 50% in size
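In this qHTS, NS1 from influenza A is expressed in budding yeast, where it slows growth. Cells are switched from glucose to 2% galactose medium (pH 6.0, -URA), treated with compound, and growth recovery is read at OD600.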
SARS PLpro yeast: qHTS of Yeast-based Assay for SARS-CoV PLP; S. cerevisiae expressing SARS-CoV PLpro, growth rescue; Potency, µM (series often up to 32.9 µM), hits mostly activators; 0.19% of 330,000 active; AID 485353, 2010; note: nearly all actives have a fitted effect of over 55% in size
Pf growth 48h: Primary qHTS for delayed death inhibitors of the malarial parasite plastid, 48 hour incubation | P. falciparum luciferase growth in erythrocytes, 48 h | Potency, µM (series often up to 28.7 µM), actives largely listed as inhibitors | 5.9% of 310,000 active | AID 504832, 2011; active = well fitted inhibition curve with a large enough effect; inconclusive = small, poorly fitted or top-dose-only effect, or another doubt; inactive = no such curve, though single readings can be large or run the other way
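Luciferase-expressing P. falciparum in infected erythrocytes (2% hematocrit, 0.1% parasitemia final) in RPMI 1640/0.5% Albumax were exposed to compound for 48 hours at 37 C, 5% CO2; growth read as luminescence.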
Pf growth 96h: Primary qHTS for delayed death inhibitors of the malarial parasite plastid, 96 hour incubation | P. falciparum luciferase reporter growth, 96 h | Potency, µM (titrated, usually from 28.7 µM), actives largely listed as inhibitors | 6.9% of 320,000 active | AID 504834, 2011; active = well fitted inhibition curve with a large enough effect; inconclusive = small, poorly fitted or top-dose-only effect, or another doubt; inactive = no such curve, though single readings can be large or run the other way
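96 h incubation, 37 C, 5% CO2, of luciferase-reporter P. falciparum-infected RBCs (2% hematocrit, 0.05% parasitemia final) with test compounds; endpoint luminescence.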
Of the large screens only hits and unclear results are named; the others gave an inactive call. Sampled rows, rich in hits. Any-hit rate of the full collection: about 10%. Unless noted, calls come from the whole dose curve.

c1ccc(-c2nc3ccccn3c2NC2CCCC2)nc1	Pf growth 48h 10µM
COc1cc(OC)c2c(-c3ccccc3)cc(=O)oc2c1C(CCN1CCCC(C)C1)c1ccc(N(C)C)cc1 (stereo not drawn)	Pf growth 48h inconclusive, Pf growth 96h inconclusive
CCOc1cc(NC(=S)Nc2ccccc2)c(OCC)cc1NC(=O)c1ccc(OC)cc1	NS1 function inh inconclusive, Pf growth 48h 12µM, Pf growth 96h inconclusive
O=C(c1ccco1)N1CCN(C(=O)C2CC(=O)N(c3ccc(Cl)cc3)C2)CC1 (stereo not drawn)	Pf growth 96h inconclusive
O=c1c(Cc2ccc(F)cc2)c(O)ccn1Cc1cccc(Cl)c1	Pf growth 48h 11.7µM, Pf growth 96h 13.1µM
COc1ccc(CCN(C)C(=O)CN2C(=O)NC3(CCCc4ccccc43)C2=O)cc1OC (stereo not drawn)	Pf growth 96h inconclusive (no result: NS1 function inh)
O=C(c1ccco1)N1CCN(C(c2ccc(Cl)cc2)c2nnnn2Cc2ccccc2)CC1 (stereo not drawn)	Pf growth 48h 11.7µM, Pf growth 96h 10.4µM
CCOC(=O)[C@@H]1[C@H]2COc3ccccc3[C@@H]2N2C(=O)N(c3cccc(Cl)c3)C(=O)[C@]12C	Pf growth 48h inconclusive, Pf growth 96h inconclusive
CCOc1ccccc1C(=O)NC1CCN(Cc2nnnn2C2CCCC2)CC1	Pf growth 48h inconclusive, Pf growth 96h 13.1µM
COc1cc(C(CCN2CCCC2)c2c(OC)cc(OC)c3c(-c4ccccc4)cc(=O)oc23)cc(OC)c1OC (stereo not drawn)	NS1 function inh inconclusive, Pf growth 48h 2.33µM, Pf growth 96h 1.85µM
CCCCN(C(=O)c1ccc(N2CCCC2=O)cc1)c1c(N)n(CCC)c(=O)[nH]c1=O	none (no result: NS1 function inh)
CCOc1cc(/C=N/NC(=O)c2cccc([N+](=O)[O-])c2)ccc1OS(=O)(=O)c1ccccc1	NS1 function inh inconclusive, Pf growth 48h 12µM, Pf growth 96h inconclusive
O=C(CCN1C(=O)/C(=C\c2cccs2)SC1=S)NC1=NCCS1	none
COc1ccc(N(C(=O)c2cccc(OC)c2OC)C2C=CS(=O)(=O)C2)cc1 (stereo not drawn)	Pf growth 96h 2.33µM
CCC(c1nnnn1C1CCCCC1)N1CCN(C(=O)c2ccco2)CC1 (stereo not drawn)	Pf growth 48h inconclusive
CCOC(=O)CSc1nc(C2CC2)cc(-c2ccc(Cl)cc2)c1C#N	Pf growth 48h 10.4µM
CN(C)c1ccc(P(=O)(OC2CCCCC2)C(Nc2ccccc2)c2cccnc2)cc1 (stereo not drawn)	Pf growth 48h 9.3µM, Pf growth 96h 2.9µM
CN(C[C@H](Cc1ccccc1)N(C[C@H](c1ccccc1)N(CCc1ccccc1)N=O)N=O)N=O	Pf growth 48h inconclusive, Pf growth 96h 13.1µM
O=C1c2cccc(OCC(=O)N3CCCc4ccccc43)c2CCN1Cc1ccc(F)cc1	Pf growth 48h inconclusive, Pf growth 96h 10.4µM
CC(C)(C)c1ccc(C(=O)OCCN2CCCCC2)cc1	Pf growth 96h 5.9µM
CC1CC(OC(=O)c2ccccc2O)CC(C)(C)C1 (stereo not drawn)	none (no result: NS1 function inh, SARS PLpro yeast)
COc1ccccc1NS(=O)(=O)c1cc(C(=O)NCCC(C)C)ccc1F	none
O=C(COC(=O)c1cccnc1Cl)c1ccc(OC(F)F)cc1	none (no result: NS1 function inh)
CC(C)c1ccc2oc(=O)cc(CN3CCN(c4ccc(F)cc4)CC3)c2c1	SARS PLpro yeast inconclusive, Pf growth 48h 13µM (no result: Pf growth 96h)
COc1cc(OC)c2c(-c3ccccc3)cc(=O)oc2c1C(CCN1CCN(c2ccccc2)CC1)c1ccc(N(C)C)cc1 (stereo not drawn)	Pf growth 48h 5.22µM, Pf growth 96h 4.15µM
CCN1CCN(c2ccc(S(=O)(=O)N3CCCCC3)cc2NC(=O)COc2ccc(Cl)cc2)CC1	Pf growth 48h 8.28µM, Pf growth 96h inconclusive (no result: NS1 function inh, SARS PLpro yeast)
O=C(CNC(=O)c1ccco1)OCC(=O)c1ccc([N+](=O)[O-])cc1	none
Clc1ccccc1C(c1nnnn1Cc1ccco1)N1CCN(Cc2ccco2)CC1 (stereo not drawn)	Pf growth 48h 14.7µM
COc1cccc(OCc2cc(C(=O)N(C)Cc3nc(C)cs3)no2)c1	Pf growth 96h 6.57µM
O=C(CN1CCN(C(=O)c2ccco2)CC1)Nc1ccccc1-c1ccccc1	Pf growth 48h inconclusive
O=C1C(C2=NC(c3ccccn3)C3C(=O)N(c4ccccc4)C(=O)C23)=C(O)c2ccccc21 (stereo not drawn)	none
COc1cc(-c2nc3ccccn3c2NCC2CCCO2)ccc1O (stereo not drawn)	none
CCOc1ccc(CN(C)CC(=O)Nc2ccccc2C(=O)NC2CC2)cc1	Pf growth 48h inconclusive (no result: NS1 function inh)
COc1ccc(NC(=O)c2cccc(S(=O)(=O)N3CCc4ccccc43)c2)cn1	Pf growth 48h inconclusive, Pf growth 96h 12µM
O=c1c(Cc2ccc(Cl)cc2Cl)c(O)ccn1Cc1ccc(Cl)cc1	NS1 function inh inconclusive, Pf growth 48h 4.15µM, Pf growth 96h inconclusive

Screening data as filed in PubChem.
